Bioassay records (PubChem)
LmPK inhibitor: inhibitors of Leishmania mexicana pyruvate kinase. Q27686. AID 1721. 0.37% of 290,000 active. purified LmPK, Kinase-Glo ATP luminescence, 1 h. Potency, µM (top dose mostly 57.5 µM), for the others: at the highest dose activity change, negative = inhibition, usual class: inhibitors; note: potency is the fitted concentration of half-maximal effect; % is set by controls: 0 for no effect and ±100 for the full control effect
Target sequence (Q27686 whole entry, looked up): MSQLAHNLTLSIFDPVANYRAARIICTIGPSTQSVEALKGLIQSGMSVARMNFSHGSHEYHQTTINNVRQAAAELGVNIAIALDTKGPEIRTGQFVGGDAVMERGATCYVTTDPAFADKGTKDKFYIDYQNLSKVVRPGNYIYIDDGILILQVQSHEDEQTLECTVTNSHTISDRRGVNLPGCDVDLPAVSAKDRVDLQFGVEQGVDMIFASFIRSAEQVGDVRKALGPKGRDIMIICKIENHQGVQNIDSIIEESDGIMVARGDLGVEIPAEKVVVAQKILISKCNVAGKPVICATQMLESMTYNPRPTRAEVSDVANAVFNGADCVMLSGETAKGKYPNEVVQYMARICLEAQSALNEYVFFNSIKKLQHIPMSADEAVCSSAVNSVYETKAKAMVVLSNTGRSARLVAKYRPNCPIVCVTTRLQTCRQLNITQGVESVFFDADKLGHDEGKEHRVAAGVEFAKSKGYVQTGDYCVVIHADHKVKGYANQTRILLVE
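ATP generated from ADP (0.1 mM) and PEP (0.5 mM) by 0.1 nM LmPK over 1 h at room temperature (pH 7.2 imidazole buffer) was detected by coupled luciferase luminescence. Values were normalized to uninhibited and no-enzyme wells.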
Shiga inhibitor: blocks Shiga toxin action in Vero cells; Vero cells, Shiga toxin protein synthesis inhibition reporter; inhibition, % at 38.7 µM; 9.2% of 290,000 active; AID 2315; in the data active = inhibition mostly above about 28%, no sharp cut-off; inactive = mostly below about 43%; note: 0% is about no effect
CHX counter: affects cycloheximide protein synthesis inhibition readout, counter-screen; cell reporter, cycloheximide protein synthesis inhibition counterscreen; max response, %; 12% of 300,000 active; AID 2314; in the data active = max response mostly above about 13%, no sharp cut-off; inactive = mostly below about 14%; note: read at 38.3 µM for the half of the compounds with a filed dose; 0% is about no effect
SARS PLP yeast: blocks SARS-CoV papain-like protease in a yeast assay; S. cerevisiae expressing SARS-CoV PLpro, growth rescue; Potency, µM (highest dose often 32.9 µM), inactives show at the top dose activity, positive = growth rescue, most hits filed as activators; 0.19% of 330,000 active; calls by dose curve; note: potency is the fitted concentration of half-maximal effect; 0% is about no effect; nearly all actives have a fitted effect of over 55% in size
TbPYK inhibitor: blocks Trypanosoma brucei pyruvate kinase. Q57TT1. TbPYK enzyme, Kinase-Glo Plus ATP luminescence, 45 min. Potency, µM (top dose mostly 76.8 µM), without a hit: top-dose activity, negative = inhibition, actives largely listed as inhibitors. 0.12% of 410,000 active. AID 624173; note: potency is the fitted concentration of half-maximal effect; % is set by controls: 0 for no effect and ±100 for the full control effect; nearly all actives have a fitted effect of over 50% in size
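Activity of T. brucei pyruvate kinase was followed by Kinase-Glo Plus luminescence after the enzyme reacted 45 min at room temperature with 130 uM ADP (final) and substrate. Test compounds were added before ADP at multiple concentrations.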
NS1 function inh: blocks influenza NS1 protein function. Potency, µM (doses to about 46.1 µM), for inactives: top-dose activity, positive = more growth. 0.4% of 270,000 active. AID 2326; calls by dose curve; note: potency is the fitted concentration of half-maximal effect; actives are rising curves; nearly all actives have a fitted effect of over 50% in size
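In this qHTS, NS1 from influenza A is expressed in budding yeast, where it slows growth. Cells are switched from glucose to 2% galactose medium (pH 6.0, -URA), treated with compound, and growth recovery is read at OD600.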
* marks the source's active call; other numbers are inactive results; ? = inconclusive; · = not tested or not shown; + = active, no number. Many of the other results were omitted from the sample, so hits are more common in it than they were. Unless noted, calls come from the whole dose curve; as a rule, active = well fitted curve in the direction sought with a large enough effect; inconclusive = small, poorly fitted or top-dose-only effect, or another doubt; inactive = no such curve, though single readings can be large; an effect the other way counts as inactive or inconclusive.

SMILES	LmPK inhibitor	Shiga inhibitor	CHX counter	SARS PLP yeast	TbPYK inhibitor	NS1 function inh
Cc1oc(-c2ccc3c(c2)OCCO3)cc1C(=O)NC(CCC(=O)O)C(=O)O (configuration not stated)	1.3%	58.8	26.8*	1.4%	-6.7%	3.1%
O=S(=O)(c1ccccc1)N1CCN(c2nc(-c3ccc(F)cc3)nc3cc(Cl)ccc23)CC1	·	-3.2	13.1	·	·	·
COc1ccc(NC(=O)C2Cc3ccccc3O/C2=N\O)cc1 (configuration not stated)	-0.3%	113.5*	50.9*	0.2%	-0.8%	4.5%
CCOC(=O)c1cc(NC(=O)COC)ccc1O	3.2%	-20.8	1.0	-1.1%	·	-2.3%
CCCC#Cc1ccc2c(c1)O[C@H](CN(C)C(=O)CC1CC1)[C@H](C)CN([C@@H](C)CO)S2(=O)=O	·	·	·	·	-16.6%	·
CCOC(=O)c1ccc2[nH]c(CSc3nnc(-c4cccc(F)c4)n3C)cc(=O)c2c1	·	·	·	·	1.9%	·
CCOC(=O)c1ccccc1NC(=O)Cn1c(=O)n(-c2cccc(C)c2)c(=O)c2c1c1cc(C)ccc1n2C	·	·	·	·	1.8%	·
Cc1cc(C)c(OCC(O)CN2CCN(c3ccccn3)CC2)c(C)c1 (configuration not stated)	3.3%	-6.9	6.4	-0.5%	5.9%	4.9%
O=C(Cn1cc2c(n1)CCCC2)Nc1cc(C(F)(F)F)ccc1Cl	·	·	·	·	-7.8%	·
CCN1C(=O)/C(=C\c2ccco2)C(C(=O)OC)=C1C	5.9%	-14.2	-4.1	2.5%	-7.0%	-3.7%
O=C(NNC(=S)Nc1ccccc1C(F)(F)F)c1ccc(Br)o1	6.3%	100.9*	29.6*	-2.0%	-1.8%	1.1%
CCOc1ccc(C2C(C(=O)Nc3ccccc3)=C(C)Nc3nc(SCc4cccc(OC)c4)nn32)cc1 (configuration not stated)	·	·	·	·	-4.6%	·
COc1cc(NC(=O)C2(C)CCCN2C(=O)C(C)C)cc(OC)c1OC (configuration not stated)	·	·	·	·	-8.6%	·
Cc1ccc(C(=O)NCCNS(=O)(=O)c2ccccc2[N+](=O)[O-])cc1	4.3%	·	2.6	7.4%	0.0%	8.5%
O=C(Nc1ccc2c(c1)OCCO2)c1ccc(NC(=O)C2CCCO2)cc1 (configuration not stated)	-2.7%	21.3	23.3*	0.6%	8.9%	-11.6%
CC(C)(C)C(=O)Nc1ccc(-c2nc3ccccc3s2)cc1	·	·	·	·	-21.0%	·
Cc1ccc(NC(=O)OCCNC(=O)OC(C)C)cc1	-0.3%	80.8*	41.7*	9.1%	-0.8%	·
Cc1ccccc1C(=O)Nc1ccccn1	-17.6%	56.9*	32.0*	·	-3.8%	-3.8%
CCOC(=O)[C@]12CCCC=C1N(Cc1cccc3ccccc13)C(=O)[C@H](CC(=O)NCCc1ccccc1OC)C2	·	·	·	·	-11.5%	·
COc1ccc(/C=C2\SC(=O)N(CCNC(=O)Cn3cnnn3)C2=O)cc1	-3.4%	156.9*	32.2*	-12.8%	-5.6%	-2.4%
O=C(CCC1CCCCC1)NCc1ccc(F)cc1	3.6%	+	23.3*	7.4%	-20.1%	-2.0%
Cc1cc(N2C(=O)C(=O)/C(=C(/O)c3ccc(F)cc3)C2c2cccc(Br)c2)no1 (configuration not stated)	8.2%	-3.0	1.3	-0.2%	1.2%	17.4%
CCOC(=O)c1sc(N)c(C(=O)OC)c1C	-3.1%	64.2*	33.1*	-3.0%	5.2%	-11.1%
COc1cc(C(=O)NCCc2ccc(F)cc2)ccc1OCC(=O)N1CCOCC1	·	·	·	-9.1%	0.6%	·
Cc1ccc(C(=O)C[n+]2ccc3ccccc3c2)cc1	-0.6%	44.7	22.1*	-3.6%	3.3%	·
SMILES	LmPK inhibitor	Shiga inhibitor	CHX counter	SARS PLP yeast	TbPYK inhibitor	NS1 function inh
O=C(CCn1cnc2ccccc2c1=O)Nc1ccc2c(c1)OCCO2	-1.6%	73.4*	14.4*	3.7%	1.1%	-2.9%
CCN(CC)c1ccc(NC(=O)Nc2ccccc2)cc1	-4.9%	58.5*	48.1*	-1.4%	-0.8%	-5.8%
CCOC(=O)N1CCN(C(=O)c2ccc(NC(=O)c3ccc(C)cc3)cc2)CC1	0.6%	33.8	31.4*	-0.1%	-1.3%	-3.2%
O=C(CCc1ccccc1)NNC(=S)NC(=O)c1ccccc1	-12.2%	12.4	13.8	5.0%	1.1%	-154.6%
Cc1ccc(F)c(C2C3C=CCC(c4ccccc4)C3C(=O)N2Cc2ccccc2)c1 (configuration not stated)	·	-2.7	9.1	·	·	·
Cc1ccc(-c2nnc(SCC#CCOC(=O)c3cccs3)o2)cc1	0.6%	39.0	8.6*	?	-0.8%	-65.7%
O=C(/C=C/c1ccccc1Cl)NNC(=O)c1ccncc1	·	·	·	-1.0%	-5.4%	·
CN(C)/C=C1\C(=O)N(c2ccc([N+](=O)[O-])cc2)N=C1c1ccccc1	0.2%	93.1*	31.6*	-18.7%	-2.0%	-12.9%
CC12CCC(C(=O)Nc3ccc4c(c3)OCCO4)(OC1=O)C2(C)C (configuration not stated)	8.2%	94.5*	46.7*	13.9%	-18.2%	6.4%
O=C(CN1C2=NCCCN2c2ccccc21)c1ccc(Cl)cc1Cl	0.2%	-10.1	-4.3	-0.8%	-1.6%	-2.1%
O=C(NNC(=O)c1ccccc1F)c1ccc2nc[nH]c2c1	-8.0%	67.6	21.8*	3.4%	3.2%	1.1%
Cc1ccc(C(=O)NC(=S)Nc2ccc(N3CCN(C(=O)c4ccco4)CC3)cc2)cc1	-5.5%	-11.4	11.1	-7.1%	-5.1%	2.6%
COc1ccc(/C=C/C(=O)Nc2cccc(F)c2)cc1	·	·	·	·	-17.0%	·
C[C@@H]1CC[C@]2(C(=O)O)CC[C@]3(C)C(=CCC4[C@@]5(C)C[C@@H](O)[C@H](O)[C@@](C)(CO)C5[C@H](O)C[C@]43C)C2[C@H]1C (some centres not stated)	·	-6.5	-5.6	·	·	·
CSCC[C@H](NC(=O)[C@H](Cc1ccccc1)n1c(=O)[nH]c2ccccc2c1=O)C(=O)N[C@@H](Cc1ccccc1)C(=O)O	-8.7%	-4.6	-2.4	-2.0%	-0.1%	21.5%
c1ccc(Nc2nc(-c3ccccn3)cs2)cc1	-10.2%	108.2*	40.8*	·	1.4%	-178.7%
Cc1cc(Cl)ccc1OCc1nnc(-c2ccccc2C)o1	·	·	·	1.7%	-0.7%	·
Cc1ccc(NC(=O)CCCn2nc(C)c3sc4ccccc4c3c2=O)c(Cl)c1	·	·	·	·	4.3%	·
CCOc1ccc(C(=O)Nc2ccc(Cl)c(-c3nc4cc(C)cc(C)c4o3)c2)cc1	·	·	·	·	1.1%	·
CCCCOC(=O)c1ccc(O)cc1	-4.6%	14.3	11.3	-23.2%	-4.8%	8.3%
O=c1cc(NCc2ccc3c(c2)OCO3)[nH]c(=O)n1-c1ccc(Cl)cc1	-13.5%	1.5	2.9	12.7%	-3.7%	7.4%
CC(=O)Nc1cccc(C(=O)/C=C/c2ccc(F)cc2)c1	-1.4%	41.2	29.4*	-3.7%	0.3%	-43.6%
COCCNC(=O)c1cc(-c2ccc3c(c2)OCO3)on1	-13.2%	98.2*	28.5*	?	-4.3%	-4.8%
N#Cc1nc(COc2ccc(Cl)cc2Cl)oc1N1CCOCC1	5.7%	35.5*	29.1*	-14.3%	3.6%	-95.1%
Cc1ccc(-c2cc(C(=O)N3CCN(c4ncccn4)CC3)c3ccccc3n2)cc1	-6.6%	52.7	49.1*	-8.8%	2.2%	-88.4%
